# In the library only some 3.7% were active in any assay of this set; here they are far more common.
# Autofluor counter – flagged as autofluorescent in microsphere protease counterscreen; compound autofluorescence counterscreen, microsphere flow cytometry; hits give high values; fluorescence intensity (concentration not given with the values); actives 3.1% (n = 360,000); AID 624483; in the data active = fluorescence intensity above about 16000; inconclusive = no clear call, values can overlap the other calls
# BoNT-A LC inh2 – BoNT/A light chain protease inhibitors, primary screen, biochemical, flow cytometry, MLPCN library | Botulinum neurotoxin type A light chain protease (Clostridium botulinum A str. ATCC 3502) | multiplex microsphere protease substrate cleavage | inhibition, % at 10 µM | actives 0.17% (n = 360,000)
# BJeLR lethal – MLPCN primary cell-based screen for lethality selective to Ras in HRASV12 cells. BJeLR (HRASV12) viability, CellTiter-Glo ATP luminescence, 48 h. inhibition, % (concentration not given with the values). actives 0.17% (n = 300,000). AID 1554, 2009; in the data active = inhibition above about 50%; inconclusive = no clear call, values can overlap the other calls
# Vc quorum ag – inducers of Vibrio cholerae quorum light production without autoinducers, primary screen, BH1578 luxS cqsA deficient, single point. actives 0.16% (n = 350,000). V. cholerae BH1578 lux reporter, luminescence, 6 h. activation, % at 18.7 µM. AID 588436, 2011; in the data active = activation mostly above about 9.7%, no sharp cut-off; inconclusive = no clear call, values can overlap the other calls; inactive = mostly below about 3.7%
# Anthrax LF inh2 – Bacillus anthracis LF protease inhibitors, primary screen, biochemical, multiplex microsphere, MLPCN library | Lethal factor (Bacillus anthracis), P15917 | multiplex microsphere protease cleavage assay | inhibition, % at 10 µM | actives 0.12% (n = 360,000)
# Target sequence (P15917 whole entry, looked up): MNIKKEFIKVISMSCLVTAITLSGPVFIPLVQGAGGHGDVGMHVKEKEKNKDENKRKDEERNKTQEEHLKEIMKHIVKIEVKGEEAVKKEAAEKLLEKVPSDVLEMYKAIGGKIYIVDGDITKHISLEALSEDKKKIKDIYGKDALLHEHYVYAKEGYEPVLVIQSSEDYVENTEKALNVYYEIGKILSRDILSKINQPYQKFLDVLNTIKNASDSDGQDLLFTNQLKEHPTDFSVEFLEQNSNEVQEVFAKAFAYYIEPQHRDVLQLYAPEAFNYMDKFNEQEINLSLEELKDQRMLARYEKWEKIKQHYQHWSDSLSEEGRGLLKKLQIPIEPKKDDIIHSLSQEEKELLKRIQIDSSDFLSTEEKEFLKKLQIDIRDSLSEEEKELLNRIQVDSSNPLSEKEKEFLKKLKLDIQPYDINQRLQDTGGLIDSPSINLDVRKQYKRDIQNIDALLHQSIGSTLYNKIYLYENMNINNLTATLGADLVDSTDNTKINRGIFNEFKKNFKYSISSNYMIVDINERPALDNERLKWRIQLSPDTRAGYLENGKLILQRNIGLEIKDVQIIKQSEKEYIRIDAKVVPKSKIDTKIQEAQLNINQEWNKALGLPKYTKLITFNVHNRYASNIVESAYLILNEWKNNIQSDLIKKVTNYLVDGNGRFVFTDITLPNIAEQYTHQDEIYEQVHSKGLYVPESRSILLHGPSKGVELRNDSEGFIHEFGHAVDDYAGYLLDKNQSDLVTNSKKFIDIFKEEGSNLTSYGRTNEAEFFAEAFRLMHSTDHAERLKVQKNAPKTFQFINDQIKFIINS
# BoNT F protease – BoNT/F light chain protease inhibitors, primary screen, biochemical, flow cytometry, MLPCN library. Botulinum neurotoxin type F light chain protease (Clostridium botulinum). Multiplex microsphere protease cleavage assay. inhibition, % at 10 µM. actives 0.22% (n = 360,000). AID 588497, 2011; in the data active = inhibition above about 35%, passing the limit was not always enough; inconclusive = no clear call, values can overlap the other calls
# Numbers stand for hits; i = inactive; ? = inconclusive; nt = not tested or not shown. Rule as the data show it, unless noted: active = inhibition above about 30%; inconclusive = no clear call, values can overlap the other calls; inactive = below that.
SMILES,Autofluor counter,BoNT-A LC inh2,BJeLR lethal,Vc quorum ag,Anthrax LF inh2,BoNT F protease
O=C(CN(Cc1ccc(Br)cc1)S(=O)(=O)c1ccccc1)NCc1ccccn1,i,i,i,i,i,i
COc1ccccc1C(=O)Nc1ccc2c(c1)nc(CCNC(C)=O)n2C,21508,i,i,i,i,i
O=C(COc1ccc(Cl)cc1Cl)N1CCN(c2ccccn2)CC1,i,i,i,i,i,i
CCCC(=O)c1c(NC)cc(C)oc1=O,21049,?,i,i,i,i
Cc1ccc2cc(C#N)c(N3CCCC3)nc2c1C,i,i,i,nt,i,i
O=C(Cc1ncn[nH]1)NCCc1ccccc1,i,i,i,i,i,i
CC1(C(=O)NCc2cccs2)CCN1CCc1ccccc1 (stereo not drawn),i,i,nt,i,i,i
CCOC(=O)C1=C(c2ccccc2)NC(SCC(N)=O)=C(C#N)C1c1cccnc1 (stereo not drawn),19434,i,i,i,i,i
Cc1ccc(CN2CCN(C(=O)/C=C/[C@H]3O[C@@H](n4cc(C)c(=O)[nH]c4=O)C[C@@H]3O)CC2)cc1,i,i,nt,nt,i,i
CC1(c2nnnn2Cc2ccccc2)CCC(=O)N1CCc1ccc(O)cc1 (stereo not drawn),i,i,nt,nt,i,i
COC(=O)c1ccc(CSc2nnc(N)s2)cc1,i,i,i,i,i,i
Cc1cccc(OCCCc2c(C)n[nH]c2C)c1,22053,?,i,i,i,i
Clc1ccccc1CNCc1ccc2c(c1)OCO2,i,i,nt,i,i,i
CCc1nc2c(OCc3c(C)noc3C)cccn2c1N(C)C(=O)c1ccccc1F,i,i,nt,i,i,i
CC(=O)Nc1ccc(NC(=O)CSc2nnc(CC(C)O)n2-c2ccccc2)cc1 (stereo not drawn),i,i,i,i,i,?
Cc1ccc(S(=O)c2ccc(C)cc2)cc1,20056,?,i,i,i,i
CCc1nc(NCC2CCCO2)c2oc3ccccc3c2n1 (stereo not drawn),i,i,i,i,i,i
CCOC(=O)C1CCCN(C(=O)/C(=C/c2ccco2)NC(=O)c2ccccc2)C1 (stereo not drawn),i,i,i,i,31,i
CCCCC(=O)Nc1ccc(C(=O)NCCc2ccccc2)cc1,i,i,i,i,i,i
OCCN1CCN(c2ncnc3c2ncn3[C@H]2CN(Cc3ccc(Cl)cc3)C[C@@H](CO)O2)CC1,i,i,nt,i,i,i
COc1cccc(/C=N/n2c(-c3cc(C)[nH]n3)n[nH]c2=S)c1OC,i,i,i,i,i,?
Cc1ccc(C(=O)CC(=O)c2cc(Cl)ccc2O)cc1,i,i,i,i,i,i
CCOCC(=O)Nc1c(C(=O)Nc2ccc(OC)cc2OC)oc2ccccc12,24944,?,i,i,i,i
COc1ccc(C(=O)CCC(=O)O)c(C)c1,22646,i,i,i,i,i
COc1cc(C2C(=O)N(C3CCCC3)CC(=O)N2Cc2ccco2)ccc1OC(C)C (stereo not drawn),21363,i,i,i,i,i
SMILES,Autofluor counter,BoNT-A LC inh2,BJeLR lethal,Vc quorum ag,Anthrax LF inh2,BoNT F protease
COCc1c(C(=O)Nc2nnc(C3CC3)s2)oc2ccccc12,i,i,nt,i,i,i
O=C(NCC1CCN(Cc2ccccc2)CC1)[C@H]1O[C@@H](n2ccc(=O)[nH]c2=O)[C@H](O)[C@@H]1O,i,i,nt,nt,i,i
CC(O)(c1ccccc1)c1nc(-c2ccc(S(C)(=O)=O)cc2)cs1 (stereo not drawn),i,i,nt,i,i,i
CC(C(=O)N1CCN(c2ccc(Cl)cc2)CC1)c1ncc(C(F)(F)F)cc1Cl (stereo not drawn),16547,i,i,i,i,i
O=C(OCc1ccccc1)N1CCC2CC1c1ccc(N3CCNCC3)cc12 (stereo not drawn),i,i,nt,i,i,i
Cc1ccc2c(c1)c1c3n2CCCN(Cc2ccccc2)C3CCC1 (stereo not drawn),16950,?,i,i,i,i
CCCNC(=O)Cc1ncn[nH]1,20413,i,i,i,i,i
Cc1cc(CC(C)C)n(-c2nc3ccccc3c(=O)n2OCc2ccccc2)n1,23326,?,i,i,i,i
CCCN(CCC)S(=O)(=O)c1ccc(NS(=O)(=O)c2ccc(F)cc2)cc1,17098,i,i,i,i,i
Cc1ccc2c(c1)N(CC(=O)N1CCc3ccccc3C1)C(=O)CO2,21837,i,i,i,i,i
Cc1ccc(NC(=O)C2CCCN2C(=O)Oc2ccccc2)cc1C (stereo not drawn),17854,i,i,i,i,i
Cc1ccc(CNC(=O)CN2C(=O)COc3ccc(C)cc32)cc1,19416,i,i,i,i,i
COc1cccc(/C=N/n2cnc3ccccc32)c1OC,16900,i,i,i,i,i
CC1(C(=O)NCCC#N)CCN1C(=O)C1(c2ccccc2)CCCC1 (stereo not drawn),i,i,nt,i,i,i
COC(=O)N1CCCCC1c1cc(C(=O)NCc2cccnc2)no1 (stereo not drawn),i,i,nt,i,i,i
CC1CCCC(NC(=O)c2cn(C)c3ccc(S(=O)(=O)N4CCCC4)cc3c2=O)C1C (stereo not drawn),nt,nt,i,nt,nt,nt
CC(=O)Nc1ccc(/C=C(\C#N)C(N)=O)cc1,i,i,i,i,?,35.0
CCCC(C)(C)C(=O)N1CCC1(C)C(=O)Nc1cccc(OC)c1 (stereo not drawn),i,i,nt,i,i,i
CC1CCCCC12NC(=O)N(CC(=O)NC(=O)NCc1ccco1)C2=O (stereo not drawn),22867,i,i,i,i,i
C[C@H](CO)N1C[C@H](C)[C@H](CN(C)Cc2ccncc2)Oc2ncc(Br)cc2C1=O,i,i,nt,i,i,i
CCOC(=O)Cc1ccc(Nc2nc3cc(-c4sccc4C)sc3c(=O)n2C)cc1,i,i,nt,i,i,i
Cc1cc2c3c(c1)C1(C(=O)N3C(C)(C)CC2C)C(C#N)=C(N)Oc2n[nH]c(C)c21 (stereo not drawn),21117,?,i,i,i,i
CC(C)Nc1nc(NC(C)C)nc(N(C)C(N)=O)n1,19916,i,i,i,i,i
CNC(=O)C12CCC(C)(c3nc4cc(C)c(C)cc4nc31)C2(C)C (stereo not drawn),23268,i,i,i,i,i
CC1CCCC(C)N1C(=O)CN1C(=O)NC2(CCCCCC2)C1=O (stereo not drawn),i,i,nt,i,i,i
SMILES,Autofluor counter,BoNT-A LC inh2,BJeLR lethal,Vc quorum ag,Anthrax LF inh2,BoNT F protease
Cc1ccc2cccnc2c1NC(=S)NC(=O)c1ccccc1,22969,?,i,i,i,i
CCCCn1c(N)c(N(CCOC)C(=O)CN(C)CC(=O)Nc2ccc(Cl)c(Cl)c2)c(=O)[nH]c1=O,i,i,nt,i,i,i
Cc1nc(N)nc(N)c1Oc1ccc(Cl)cc1,i,i,nt,525.6,i,i
O=C(NCCCCNC(=O)C1CCCC1)C1CCCC1,22858,i,i,i,i,i
CC1(C(=O)NCCC#N)CCN1C(=O)c1ccccc1CCc1ccccc1 (stereo not drawn),i,i,nt,i,i,i
C[C@H]1Cn2cnc(C(=O)Nc3cccc(Cl)c3)c2C(=O)N1,i,i,nt,i,i,i

# Screening results as filed in PubChem.
